Rows were chosen to be rich in hits. Some 18% of all compounds tested hit in one or more screens of this group.
IL-1B inflam inh: inflammasome signaling inhibition, IL-1 beta readout. THP-1 LPS/ATP IL-1B secretion, AlphaLISA, 16 h; active compounds read low. activity change, % at 57.5 µM. AID 743279. 360,000 compounds, 4.7% hits; in the data active = activity change below about -50%; inconclusive = mostly about -30% to -49%
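THP-1 cells pretreated 1 hr with compounds (up to 57.5 uM final), then stimulated with LPS (250 ng/mL final) plus ATP (1.25 mM final); secreted IL-1B measured by AlphaLISA after 16 hr, decreased signal indicating inhibition.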
CtBP-E1A inh: blocks the CtBP interaction with E1A; AlphaScreen GST-E1A/His-CtBP binding, 1536-well; active compounds read low; activity change, % (test concentration not listed); 340,000 compounds, 0.49% hits; in the data active = activity change below about -65%; inconclusive = mostly about -30% to -63%
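Homogeneous bead-based format: GST-tagged E1A captured on glutathione donor beads, His-tagged CtBP on nickel acceptor beads; compounds precede bead addition by 2 h at 37 °C.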
DT40 TDP1 no CPT: qHTS for Inhibitors of human tyrosyl-DNA phosphodiesterase 1 (TDP1): qHTS in cells in absence of CPT; DT40 Tdp1-/- hTDP1 cells, no CPT, ATP luminescence, 48 h; Potency, µM (series often up to 46.2 µM), without a hit: top-dose activity change, negative = growth inhibition, most hits filed as inhibitors; 420,000 compounds, 15% hits; AID 686978, 2013; note: potency is the fitted concentration of half-maximal effect; nearly all actives have a fitted effect of over 55% in size
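DT40 Tdp1-/-;hTDP1 cells, no CPT (DMSO vehicle only), 400 cells/well; compounds pin-transferred; ≥48 hr, 37 °C; CellTiter-Glo 30 min RT dark, luminescence read.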
Six1-Eya2 inh: Six1/Eya2 interaction inhibition. AlphaScreen GST-Six1/His-Eya2 binding, biochemical; active compounds read low. 360,000 compounds, 0.56% hits. Q15475+O00167. AID 651725. activity change, % (test concentration not listed); in the data active = activity change below about -65%; inconclusive = mostly about -30% to -63%
Target sequence (O00167 whole entry, looked up): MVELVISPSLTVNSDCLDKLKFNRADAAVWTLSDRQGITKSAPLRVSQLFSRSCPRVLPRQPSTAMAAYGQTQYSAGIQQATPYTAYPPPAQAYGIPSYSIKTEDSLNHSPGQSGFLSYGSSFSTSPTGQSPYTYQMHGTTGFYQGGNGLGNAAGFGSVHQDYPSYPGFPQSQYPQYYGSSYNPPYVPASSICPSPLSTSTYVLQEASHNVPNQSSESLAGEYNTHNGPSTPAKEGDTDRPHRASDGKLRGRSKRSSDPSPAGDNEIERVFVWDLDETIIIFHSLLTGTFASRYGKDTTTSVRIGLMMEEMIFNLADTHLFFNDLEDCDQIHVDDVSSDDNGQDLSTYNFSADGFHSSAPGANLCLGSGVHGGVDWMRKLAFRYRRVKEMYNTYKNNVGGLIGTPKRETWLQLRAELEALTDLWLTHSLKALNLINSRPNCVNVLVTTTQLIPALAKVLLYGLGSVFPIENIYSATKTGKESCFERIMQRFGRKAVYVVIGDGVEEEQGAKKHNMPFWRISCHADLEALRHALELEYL
Target sequence (Q15475 whole entry, looked up): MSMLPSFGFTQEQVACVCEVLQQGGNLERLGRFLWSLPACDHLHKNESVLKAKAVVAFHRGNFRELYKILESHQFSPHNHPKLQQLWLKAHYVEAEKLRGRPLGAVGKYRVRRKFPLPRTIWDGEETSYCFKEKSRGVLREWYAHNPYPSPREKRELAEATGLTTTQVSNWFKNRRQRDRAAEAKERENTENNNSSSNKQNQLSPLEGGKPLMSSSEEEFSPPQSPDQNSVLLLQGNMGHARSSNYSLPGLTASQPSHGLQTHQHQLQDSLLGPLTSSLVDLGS
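AlphaScreen luminescence read after one hour at 37 °C in darkness. Pin-transferred compounds met GST-Six1 and His-Eya2 protein (5X stock 250 nM/500 nM) plus glutathione donor and Ni-chelate acceptor beads (5X, 50 ug/mL).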
TDP1 inh: blocks human tyrosyl-DNA phosphodiesterase 1; 350,000 compounds, 0.28% hits; Q9NUW8; recombinant TDP1, AlphaScreen DNA substrate cleavage; Potency, µM (highest dose often 130 µM), without a hit: at the highest dose activity change, negative = inhibition, most hits filed as inhibitors; note: potency is the fitted concentration of half-maximal effect; nearly all actives have a fitted effect of over 40% in size
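Tdp1 1 nM final; 15 min RT w/ cpd; substrate 15 nM, 5 min; beads 10 ug/ml, 10 min; AlphaScreen read. Neg ctrl: no enzyme.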
DT40 TDP1 CPT: DT40-hTDP1 cell growth loss with CPT; chicken DT40 Tdp1-/-;hTDP1 cells + 20 nM CPT, ATP luminescence, 48 h; Potency, µM (titrated, usually from 46.2 µM), inactives show top-dose activity change, negative = growth inhibition, hits mostly inhibitors; 420,000 compounds, 12% hits; note: potency is the fitted concentration of half-maximal effect; nearly all actives have a fitted effect of over 55% in size
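Chicken DT40 Tdp1-/- cells complemented with human TDP1, 400 cells/well, exposed to compounds plus 20 nM camptothecin for at least 48 h at 37 C; viability read as ATP content by CellTiter-Glo luminescence.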
Numbers without * were called inactive; [ ] = another dose, or the depositor's remark. Unless noted, calls come from the whole dose curve; as a rule, active = well fitted curve in the direction sought with a large enough effect; inconclusive = small, poorly fitted or top-dose-only effect, or another doubt; inactive = no such curve, though single readings can be large; an effect the other way counts as inactive or inconclusive. % is set by controls: 0 for no effect and ±100 for the full control effect.

`O=C(NC1CC1)C1=C[C@H](c2csc3ccccc23)C[C@H](OCCCCO)O1` gave IL-1B inflam inh -7, CtBP-E1A inh -1, DT40 TDP1 no CPT -23%, Six1-Eya2 inh 2, TDP1 inh 4% and DT40 TDP1 CPT -18%.
CCOC(=O)N1CCN(S(=O)(=O)N2CCCC(C(=O)NCc3ccccc3OC)C2)CC1 (stereo not drawn) was read as IL-1B inflam inh 41, CtBP-E1A inh 4, DT40 TDP1 no CPT inconclusive, Six1-Eya2 inh 6, TDP1 inh 0% and DT40 TDP1 CPT inconclusive.
For COc1ccc(-c2c[n+]3c4n2CCCCC4=C(c2ccccc2)C3)cc1 the results were IL-1B inflam inh inconclusive, CtBP-E1A inh -7, DT40 TDP1 no CPT 5.2µM*, Six1-Eya2 inh -8, TDP1 inh 2% and DT40 TDP1 CPT 3.3µM*.
Screening COC(=O)c1c(NC(=O)CS(=O)(=O)c2ccccc2)sc(C)c1C returned IL-1B inflam inh -7, CtBP-E1A inh 0, DT40 TDP1 no CPT 21µM*, Six1-Eya2 inh -16 and DT40 TDP1 CPT inconclusive.
`O=C(/C=C/c1ccccc1)NC1CC2CCCC(C1)N2Cc1ccccc1` (stereo not drawn) gave TDP1 inh 4%.
`COc1ccc(S(=O)(=O)N2CCC(C(=O)Nc3ccc(OC)c(OC)c3)CC2)cc1C` gave IL-1B inflam inh -9, CtBP-E1A inh 24, DT40 TDP1 no CPT -18%, Six1-Eya2 inh 27 and DT40 TDP1 CPT -14%.
For COc1cc2c(cc1OC)CN(CC(=O)Nc1ccc(C)cc1)CC2 the results were IL-1B inflam inh 0, CtBP-E1A inh 2, DT40 TDP1 no CPT -23%, Six1-Eya2 inh -5, TDP1 inh 3% and DT40 TDP1 CPT -29%.
Screening CCc1cccc(NC(=O)c2cc(S(=O)(=O)N3CCCCCC3)cn2C)c1 returned DT40 TDP1 no CPT -15%, TDP1 inh 4% and DT40 TDP1 CPT -3%.
`O=C(N[C@H]1CCC(=O)N([C@H](CSc2ccc(Br)cc2)Cc2ccccc2)CC1)OCc1ccccc1` gave IL-1B inflam inh -23, CtBP-E1A inh -17, DT40 TDP1 no CPT 18µM*, Six1-Eya2 inh 5, TDP1 inh 4% and DT40 TDP1 CPT inconclusive.
O=C(O)c1ccc(CN2C(=O)CSC2=S)cc1 was read as IL-1B inflam inh -20, CtBP-E1A inh -5, DT40 TDP1 no CPT 18µM*, Six1-Eya2 inh -5, TDP1 inh inconclusive and DT40 TDP1 CPT 18µM*.
Screening CCCn1c(CCC(=O)Nc2ccccc2Cc2ccccc2)nc2cc(S(=O)(=O)N3CCOCC3)ccc21 returned IL-1B inflam inh -8, CtBP-E1A inh -6, DT40 TDP1 no CPT 23µM*, Six1-Eya2 inh 1, TDP1 inh 5% and DT40 TDP1 CPT 16µM*.
CCCCC(=O)NNC(=S)NC(=O)c1cccc([N+](=O)[O-])c1 was read as IL-1B inflam inh 50, CtBP-E1A inh 2, DT40 TDP1 no CPT inconclusive, Six1-Eya2 inh -2, TDP1 inh -4% and DT40 TDP1 CPT 23µM*.
O=[N+]([O-])c1cc(Br)c(O)c(C=Nc2ccc(N3CCOCC3)cc2)c1 was read as IL-1B inflam inh 30, CtBP-E1A inh -7, DT40 TDP1 no CPT inconclusive, Six1-Eya2 inh -6, TDP1 inh 6% and DT40 TDP1 CPT -19%.
Cc1cccc(-c2nc(CN3CCCC(C(=O)NCCc4ccc(Cl)cc4)C3)c(C)o2)c1 (stereo not drawn) was read as DT40 TDP1 no CPT 8.2µM*, TDP1 inh 9% and DT40 TDP1 CPT 16µM*.
For COc1cc(OC)c(C(=O)/C=C/c2ccc(OCc3ccccc3)c(OC)c2)c(OC)c1 the results were IL-1B inflam inh -90*, CtBP-E1A inh -3, DT40 TDP1 no CPT 23µM*, Six1-Eya2 inh -20 and DT40 TDP1 CPT 23µM*.
`O=C(c1cccs1)N1CCN(Cc2ccccc2)CC1` gave IL-1B inflam inh -17, CtBP-E1A inh 0, DT40 TDP1 no CPT -3%, Six1-Eya2 inh 6, TDP1 inh -3% and DT40 TDP1 CPT -1%.
Screening O=C(CCC(=O)c1cccs1)NNC(=O)c1ccccc1Cl returned IL-1B inflam inh 14, CtBP-E1A inh 1, DT40 TDP1 no CPT 22%, Six1-Eya2 inh -1, TDP1 inh -2%[56.1 µM] and DT40 TDP1 CPT 1%.
`O=C(Nc1cc(S(=O)(=O)N2CCCCC2)ccc1Cl)C1=NN(c2ccccc2)C(=O)CC1` gave IL-1B inflam inh 82, CtBP-E1A inh 4, DT40 TDP1 no CPT 8.2µM*, Six1-Eya2 inh 0, TDP1 inh -2% and DT40 TDP1 CPT inconclusive.
For O=S(=O)(c1cccc(C(F)(F)F)c1)N1CCN(C(=S)NCc2ccco2)CC1 the results were IL-1B inflam inh -2, CtBP-E1A inh 1, DT40 TDP1 no CPT inconclusive, Six1-Eya2 inh -3, TDP1 inh 8% and DT40 TDP1 CPT -26%.
CN(C)S(=O)(=O)N1CCC(Oc2ccc(C(=O)N3CCCCCC3)cc2)CC1 was read as IL-1B inflam inh 6, CtBP-E1A inh -5, DT40 TDP1 no CPT 13µM*, Six1-Eya2 inh 2 and DT40 TDP1 CPT 23µM*.
For CCOc1ccc2nc(NCCNC(=O)c3cc(OC)c(OC)c(OC)c3)c(C#N)cc2c1 the results were IL-1B inflam inh -10, DT40 TDP1 no CPT inconclusive, Six1-Eya2 inh 1 and DT40 TDP1 CPT -20%.
`O=C1CCCC2=C1C(c1ccc(Cl)cc1)C1C(=O)c3ccccc3C1=N2` (stereo not drawn) gave IL-1B inflam inh -55*, CtBP-E1A inh -29, DT40 TDP1 no CPT inconclusive, Six1-Eya2 inh inconclusive, TDP1 inh 10% and DT40 TDP1 CPT inconclusive.
CC(C)Cc1ccc(CN2CCCC(NC(=O)c3cccc(-n4cnnc4)c3)C2)cc1 (stereo not drawn) was read as IL-1B inflam inh -51*, CtBP-E1A inh 4, DT40 TDP1 no CPT 23µM*, Six1-Eya2 inh 2, TDP1 inh 4% and DT40 TDP1 CPT 21µM*.
`Cn1cncc1C#Cc1ccc2c(=O)c3ccccc3oc2c1` gave IL-1B inflam inh inconclusive, CtBP-E1A inh 0, DT40 TDP1 no CPT inconclusive, Six1-Eya2 inh -3 and DT40 TDP1 CPT inconclusive.
For Cc1sc2ccccc2[n+]1CCCCI the results were DT40 TDP1 no CPT 20µM* and DT40 TDP1 CPT inconclusive.
`COc1ccc(C2/C=C\CN(S(=O)(=O)c3ccc(C)cc3)CC(=O)N2Cc2ccc(F)cc2)cc1` (stereo not drawn) gave IL-1B inflam inh 8, CtBP-E1A inh 0, DT40 TDP1 no CPT 18µM*, Six1-Eya2 inh -6, TDP1 inh 6% and DT40 TDP1 CPT inconclusive.
c1ccc(CN=C(NCc2ccccc2)NCc2ccccc2)cc1 was read as IL-1B inflam inh -80*, CtBP-E1A inh -11, DT40 TDP1 no CPT 2.9µM*, Six1-Eya2 inh 2 and DT40 TDP1 CPT 2.3µM*.
CCc1nnc(NC(=O)CSc2nnc3c(C)cc4c(C)ccc(C)c4n23)s1 was read as IL-1B inflam inh 30, CtBP-E1A inh 6, DT40 TDP1 no CPT 4.6µM*, Six1-Eya2 inh -3, TDP1 inh 1% and DT40 TDP1 CPT 3.7µM*.

Compound activity (PubChem)
